# Screening data from PubChem.
# Most compounds without a hit are left out; they make up all but 4.9% or so of the library.
# Mdm2-MdmX inh: disrupts the human Mdm2-MdmX interaction | actives 3% (n = 330,000) | SaOS-2 split-luciferase Mdm2/MdmX complementation, luminescence | inhibition, % at 8 µM | AID 485346;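 active = inhibition of at least 50% at 8 µM in the primary screen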
# PP5 inh: blocks human protein phosphatase 5 activity; inhibition, % at 6.7 µM; P53041; purified PP5c, OMFP substrate fluorescence; actives 0.18% (n = 320,000); AID 1987;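 active = inhibition above the campaign's mean inhibition across all tested compounds plus 3 SD, cut at about 9.5% in these data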;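 note: 0% = DMSO only and 100% = 100 µM cantharidin control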
# Target sequence (P53041 whole entry, looked up): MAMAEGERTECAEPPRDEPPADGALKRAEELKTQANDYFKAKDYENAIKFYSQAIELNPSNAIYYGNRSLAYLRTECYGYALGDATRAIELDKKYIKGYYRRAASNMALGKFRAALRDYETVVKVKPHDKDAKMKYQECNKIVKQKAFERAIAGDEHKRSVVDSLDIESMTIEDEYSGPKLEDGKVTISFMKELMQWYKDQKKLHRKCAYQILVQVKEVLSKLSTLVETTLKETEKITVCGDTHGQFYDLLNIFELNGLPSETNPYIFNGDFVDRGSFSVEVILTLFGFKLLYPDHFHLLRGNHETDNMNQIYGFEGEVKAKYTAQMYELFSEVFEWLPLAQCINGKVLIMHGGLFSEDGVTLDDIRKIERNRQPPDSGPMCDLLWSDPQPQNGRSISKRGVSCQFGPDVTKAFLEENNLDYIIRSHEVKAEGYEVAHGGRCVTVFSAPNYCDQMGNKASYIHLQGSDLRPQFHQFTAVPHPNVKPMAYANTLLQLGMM
# Beta cell apopt: blocks beta cell apoptosis; INS-1E cytokine-induced death, ATP luminescence, 48 h; percent of positive-control rescue, neutral wells zero; protection from apoptosis, % (test concentration not listed); actives 0.8% (n = 300,000);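 active = Every replicate reaches about 75%, or at least half do and their mean reaches it too, limit read from the data; inconclusive = At least half of replicates reach the limit but their mean does not; inactive = Under half of replicates reach the limit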;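 note: 0% = cytokine-treated negative control wells and 100% = positive control rescue; higher means more ATP so stronger rescue from cytokine killing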
# PP1 inh: counter-screen for PP5 inhibitors: inhibitors of human PP1-alpha. actives 0.9% (n = 320,000). purified PP1alpha, OMFP fluorescence. AID 2235. inhibition, % at 6.7 µM;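 active = inhibition above the mean inhibition of all tested compounds plus 3 SD, computed separately for each screening campaign, cut at about 15% in these data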
# Calb FLC: affects C. albicans growth with fluconazole; C. albicans CaCi-2 (fluconazole-resistant clinical isolate) + fluconazole, Alamar Blue growth, 48 h; growth inhibition, % (no concentration beside the values); actives 0.57% (n = 300,000); AID 1979;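 active = growth inhibition above about 58% in most replicates, limit read from the data, passing the limit was not always enough; inconclusive = exactly half the replicates above a set limit; inactive = most replicates below a set limit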;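 note: all wells also contain fluconazole at 8 µg/ml as a sub-toxic cotreatment; 0% = median of DMSO wells and 100% = median of geldanamycin control wells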
# CSC inhib: cancer stem cell inhibition; inhibition, % at 7.5 µM; cancer stem cell-like cells viability, luminescence; actives 1.1% (n = 300,000); in the data active = inhibition above about 75%; inconclusive = no clear call, values can overlap the other calls; tested in HMLE shEcad cells
# PP1 inh confirm: confirmation of human PP1 phosphatase inhibitors; AID 2358; purified PP1alpha, OMFP substrate fluorescence; actives 52% (n = 1,900); shares compounds with PP1 inh; inhibition, % at 6.7 µM;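 active = mean PP1 inhibition above a set limit taken from the earlier primary screen, cut at about 15% in these data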
# PP5 inh counter: PP5 phosphatase inhibition, counter-screen for PP1 inhibitors | inhibition, % at 6.7 µM | actives 4% (n = 1,900) | shares compounds with PP1 inh | AID 2360 | purified PP5c, OMFP fluorescence;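 active = mean PP5 inhibition over triplicate wells above about 9.5% taken from the earlier PP1 screen, limit read from the data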
# * hit, by the source's call; ? = inconclusive; . = no result shown.
SMILES,Mdm2-MdmX inh,PP5 inh,Beta cell apopt,PP1 inh,Calb FLC,CSC inhib,PP1 inh confirm,PP5 inh counter
COc1ccc2c(-c3ccccc3)cc(=O)[nH]c2c1,9,3,4,0,33,2,.,.
O=C(CN1C(=O)/C(=C/c2ccccc2)SC1=S)Nc1cccnc1,27,1,-5,0,?,-34,.,.
O=c1[nH]c(CSc2nnc(Nc3ccccc3)s2)nc2ccccc12,46,-2,16,28*,4,-9,18*,-3
O=C(Nc1nc(-c2ccco2)c(-c2ccco2)s1)c1cnccn1,23,0,-1,23*,.,16,12,-2
CC(C)c1onc(C(=O)Nc2cccc(O)c2)c1[N+](=O)[O-],19,1,-1,5,6,.,.,.
Cc1ccc(C)c2[nH]c(=O)c(CN(Cc3ccco3)C(=S)NCC3CCCO3)cc12 (stereo not drawn),3,1,-6,8,14,.,.,.
O=C(Cc1ccccc1)Nc1ccc(N2CCCC2)cc1,13,4,-5,25*,-6,-9,-11,-1
O=C(C[n+]1cc(-c2ccc(Cl)cc2)n2c1CCC2)Nc1nc(-c2ccc(F)cc2)cs1,16,4,6,21*,25,-3,-8,1
COc1ccc(NC(=O)CSc2nc3nc(C)cc(C)c3c(=O)[nH]2)cc1,6,9,.,77*,15,9,-2,-2
COc1ccccc1NC(=O)C(C)Sc1nnc2ccccn12 (stereo not drawn),-16,0,-4,-6,.,.,.,.
O=C(Nc1ccc(N2CCCC2)cc1)c1cc2ccccc2o1,-109,0,21,33*,13,17,-5,1
COc1ccccc1Sc1nc(-c2ccccn2)ncc1OC,27,4,32,44*,3,3,46*,-6
Cc1ccc(NC(=O)C2C3CCC(O3)C2C(=O)O)cc1C (stereo not drawn),6,83*,2,81*,-2,12,22*,43*
CCCCCCCCCCCC1=C(O)C(=O)C=C(O)C1=O,.,2,-3,46*,92*,-9,35*,-7
Oc1c(Cl)cc(Cl)cc1C=Nc1ccc2c(c1)OCCO2,36,4,-3,3,-29,-7,.,.
O=C(N/N=C/c1ccccc1)c1ccc(NC(=O)c2ccc(F)cc2)cc1,0,2,2,10,-9,3,.,.
CCOC(=O)Cc1cc(=O)n2[nH]c(-c3ccc(C)cc3)cc2n1,-1,-3,.,18*,7,.,10,1
CCOC(=O)C1=C(CSc2nc3ccccc3s2)NC(=O)NC1c1cc(C)ccc1C (stereo not drawn),47,4,.,23*,8,.,8,-1
CC1CCCCN1S(=O)(=O)c1ccc(C(=O)Nc2nnc(-c3ccccc3Cl)o2)cc1 (stereo not drawn),41,2,.,10,10,42,.,.
O=C(Nc1nccs1)c1ccc(-c2ccc([N+](=O)[O-])cc2)o1,.,-1,3,18*,6,-1,23*,-1
CCOC(=O)c1c(C)[nH]c(C(=O)OCC(=O)Nc2ccc(Cl)cn2)c1C,14,1,-2,-2,.,-16,.,.
Nc1c(S(=O)(=O)O)cc(NC(=O)c2ccccc2)c2c1C(=O)c1ccccc1C2=O,-2,7,9,31*,10,17,18*,2
Cc1ccc(Cn2cc(S(=O)(=O)c3ccc(C(C)C)cc3)c(=O)c3cc4c(cc32)OCO4)cc1,20,5,-3,18*,3,-9,18*,5
Cc1cc(C)c(NC(=O)CSc2nc3ccc(NC(=O)CSc4nnnn4Cc4ccccc4)cc3s2)c(C)c1,36,-2,2,20*,-6,-2,31*,-5
COc1cnc(-c2ccccn2)nc1Sc1ccc(C)cc1,43,6,92*,48*,20,-6,51*,-2
SMILES,Mdm2-MdmX inh,PP5 inh,Beta cell apopt,PP1 inh,Calb FLC,CSC inhib,PP1 inh confirm,PP5 inh counter
Cc1ccc(N2CCN(S(=O)(=O)c3ccc4c(c3)n(C)c(=O)c(=O)n4C)CC2C)cc1 (stereo not drawn),11,4,-11,-3,-2,-3,.,.
COc1cnc(-c2ccccn2)nc1Sc1cccc(Cl)c1,39,8,40,33*,91*,0,50*,-1
Cc1noc(NS(=O)(=O)c2ccc(NC(=O)Nc3ccc(Cl)c(Cl)c3)cc2)c1C,6,6,-2,18*,-3,46,11,0
CCCCN(CC)S(=O)(=O)c1ccc(C(=O)Nc2nnc(COC)o2)cc1,34,4,1,19*,?,.,6,-1
COC(=O)c1ccc(C2/C(=C(/O)c3ccc(OC(C)C)cc3)C(=O)C(=O)N2c2cc(C)on2)cc1 (stereo not drawn),8,3,-5,20*,1,2,8,-5
COc1ccc(-c2c[n+]3c4n2CCCCC4=C(c2ccc(Br)cc2)C3)cc1,.,2,104*,33*,-15,39,-11,-1
OCC[C@@H]1C[C@@H](O)[C@H](O)[C@]2(CCc3ccccc3O2)O1,15,-2,0,0,7,-3,.,.
COc1ccc(/C=C2\SC(=S)N(CCC(=O)N(CCO)c3ccccc3)C2=O)cc1OC,41,0,-23,-1,3,2,.,.
COc1cc(-c2[nH]ncc2CN2CCN(Cc3cccs3)CC2)cc(OC)c1OC,21,1,3,-1,2,-7,.,.
CC(=O)C1=C(O)C(=O)N(c2ccc(Br)cc2)C1c1ccc(Br)cc1 (stereo not drawn),-8,4,3,24*,9,-5,23*,-3
CC(=O)O[C@H]1C(=O)[C@@]2(C)[C@H]([C@H](OC(=O)c3ccccc3)[C@]3(O)C[C@H](OC(=O)[C@H](O)C(NC(=O)c4ccccc4)c4ccccc4)C(C)=C1C3(C)C)[C@]1(OC(C)=O)CO[C@@H]1C[C@@H]2O (stereo partly drawn),48,-1,9,3,-4,?,.,.
O=C(CCN1C(=O)C2CCCCC2C1=O)N1CCN(S(=O)(=O)c2ccccc2)CC1 (stereo not drawn),-4,2,1,33*,5,-10,-2,-1
CCCCCCSc1cc(-c2nc3cnccn3c2NCc2ccccc2)ccc1OC,25,-3,-5,18*,4,.,8,0
Oc1ccccc1N=Cc1c(O)ccc2ccccc12,12,.,.,.,-13,.,.,.
CCOc1ccc(NC(=O)c2ccncc2)cc1,-5,-1,.,-6,15,4,.,.
CCN(CC(=O)NCc1ccc(F)cc1)C(=O)/C=C/c1ccc(OC)cc1,6,-1,-4,-2,-11,-2,.,.
